# From PubChem BioAssay (EPA / NIEHS)
# The source made the active and inactive calls. The calls were made as follows: active = hit-call score of the fitted dose curve at least 0.9, where 1 is the maximum; inactive = score below 0.9.
# Biological target: rat CYP2A1, Cyp2a1 (gene 24894) (UniProt P11711)
# Assay: NVS_ADME_rCYP2A1: NovaScreen (NVS) CYP450-related Enzyme Activity (ADME) Assay for rat CYP2A1 (AID 2283114)
# Experimental: NVS_ADME_rCYP2A1 is a biochemical, single-readout assay that uses extracted gene-proteins in a cell-free assay. Measurements were taken 0.75 hour after chemical dosing in a 96-well plate.NVS_ADME_rCYP2A1 is one of one assay component(s) measured or calculated from the NVS_ADME_rCYP2A1 assay. It is designed to make measurements of enzyme activity, a form of enzyme reporter, as detected with fluorescence intensity signals by Fluorescence technology.Data from the assay component NVS_ADME_rCYP2A1 was analyzed into 1 assay endpoint. This assay endpoint, NVS_ADME_rCYP2A1, was analyzed in the positive analysis fitting direction relative to Acetonitrile as the negative control and baseline of activity. Using a type of enzyme reporter, loss-of-signal activity can be used to understand changes in the enzymatic activity as they relate to the gene Cyp2a1. Furthermore, this assay endpoint can be referred to as a primary readout, because this assay has produced multiple assay endpoints where this one serves a enzymatic activity function. To generalize the intended target to other relatable targets, this assay endpoint is annotated to the cyp intended target family, where the subfamily is xenobiotic metabolism.
# Binding assays used specific radioligands (tritiated, iodinated) with non-radioactive competitive displacement ligands in agonist or antagonist protocols (as indicated) and various reference compounds and inhibitors to titrate specific binding to receptors and transporters. Most enzyme assays (CYPs, kinases, phosphatases, proteases, HDACs) used recombinant protein and specific substrates (fluorescence mostly, some colorimetric and radioactive) and inhibitors, followed by a biochemical separation of substrate and product. All assays for the biochemical HTS were initially run in duplicate at a single concentration (10 uM for CYP450 assays and 25 uM for all others). Assay-chemical combinations meeting a pre-defined threshold (e.g., 30% inhibition and other criteria defined below) were then run in singleton concentration-response format with maximum concentration of 20 uM for CYPs and 50 uM for all others. Each assay was run with positive and negative controls, and concurrent controls on every plate. The follow-up (secondary) screen tested active chemical-pairs in concentration series, as well as a few additional assays not tested in the primary screen, some selected negative inactives, and several cases re-run in the concentration series for confirmatory purposes.
# Sequence of rat CYP2A1, Cyp2a1 (gene 24894) (P11711 whole entry, looked up): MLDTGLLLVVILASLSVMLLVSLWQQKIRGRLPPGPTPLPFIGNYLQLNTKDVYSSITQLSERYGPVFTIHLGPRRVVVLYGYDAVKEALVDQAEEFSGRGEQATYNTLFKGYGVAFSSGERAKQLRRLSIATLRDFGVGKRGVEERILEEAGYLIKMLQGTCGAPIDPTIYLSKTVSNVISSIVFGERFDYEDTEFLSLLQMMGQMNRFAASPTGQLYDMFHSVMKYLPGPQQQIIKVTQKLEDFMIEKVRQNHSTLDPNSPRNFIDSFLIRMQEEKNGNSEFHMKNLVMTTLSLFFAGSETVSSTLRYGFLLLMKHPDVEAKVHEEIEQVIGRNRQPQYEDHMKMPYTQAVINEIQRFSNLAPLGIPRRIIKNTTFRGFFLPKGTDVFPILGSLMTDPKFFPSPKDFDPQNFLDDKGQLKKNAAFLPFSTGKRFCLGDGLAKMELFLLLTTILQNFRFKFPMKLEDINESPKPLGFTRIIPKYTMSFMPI
SMILES,outcome,AC50
N#CC(CCc1ccc(Cl)cc1)(Cn1cncn1)c1ccccc1 (stereo not drawn),inactive,
CO/C=C(/C(=O)OC)c1ccccc1Oc1cc(Oc2ccccc2C#N)ncn1,,3.83 µM (active)
CCOC(=O)C(Cl)Cc1cc(-n2nc(C)n(C(F)F)c2=O)c(F)cc1Cl (stereo not drawn),inactive,
CCOP(=S)(OCC)SCn1c(=O)oc2cc(Cl)ccc21,,3.22 µM (active)
CCOC(=O)CC(SP(=S)(OC)OC)C(=O)OCC (stereo not drawn),,5.52 µM (active)
Cc1ccc(-c2c(Cl)nc(C#N)n2S(=O)(=O)N(C)C)cc1,,7.38 µM (active)
CN(C)C(=S)SSC(=S)N(C)C,,2.83 µM (active)
OC(c1ccc(Cl)cc1)(c1cncnc1)c1ccccc1Cl (stereo not drawn),,4.33 µM (active)
CC1COC(Cn2cncn2)(c2ccc(Oc3ccc(Cl)cc3)cc2Cl)O1 (stereo not drawn),,0.14 µM (active)
CCCN(CCC)c1c([N+](=O)[O-])cc(S(N)(=O)=O)cc1[N+](=O)[O-],,2.62 µM (active)
CC1=C(C(=O)Nc2ccccc2)SCCO1,,6.72 µM (active)
COc1ccc(C(c2ccc(OC)cc2)C(Cl)(Cl)Cl)cc1,inactive,
COC(=O)c1ccccc1C(=O)OC,inactive,
